Experimental data as given in PubChem BioAssay AID593 (National Center for Advancing Translational Sciences (NCATS), 2007).
The campaign covered roughly 59,000 compounds. About 540 (0.92%) were called active. Roughly 33% stayed inconclusive and do not appear here. Cut-off read from the data, not from the text of the source: active = max fluorescein-equivalent concentration above about 10 nM; inconclusive = between about 1.1 nM and that limit; inactive = weaker than that. Many of the other results were omitted from the sample, so actives are more common in it than they were.

Experiment: qHTS Assay for Spectroscopic Profiling in Fluorescein Spectral Region
Conditions: Compound autofluorescence, 480/540 nm; max fluorescein-equivalent concentration: hits give high values; outcome: fluorescein-equivalent
Source text: NIH Molecular Libraries Screening Centers Network [MLSCN]
NIH Chemical Genomics Center [NCGC]
Occasionally, the artifactual effect may originate from the compound's own spectral or other biophysical properties which generally tend to track its assay concentration. Pre-screening/profiling the library with respect to the compounds' spectral properties should help one exclude false positives early on. While the most informative fluorescent profiling data set is obtained by performing a full excitation and emission scan of each well by using a monochromator-based plate reader, such an approach is practical only on a very limited scale as scanning each well requires long time. An alternative approach, applied here, is to perform plate reader scans using selected excitation and emission wavelength pairs to generate a multidimensional relational database that correlates compound concentration and the respective relative fluorescence intensity at a given wavelength set. A standard curve of fluorescein present on each plate as six-point concentration series, was used to compute a normalized fluorescence response, termed dye-equivalent concentration, for each compound at each concentration.
NCGC Assay Protocol Summary:
100 mM Tris buffer, pH 8.0
The wells in columns 1 through 4 of a Kalypsys polypropylene 1536-well compound plate were filled with standard solutions of fluorophore corresponding to the spectral region of interest. Solutions of Fluorescein were placed in the following wells: Q1, R1: 3 mM, Q2, R2: 300 uM, Q3, R3: 30 uM, Q4, R4: zero (DMSO), S1, T1: 3 uM, S2, T2: 900 nM, S3, T3: 300 nM, S4, T4: zero (DMSO).
Six uL of buffer were dispensed to 1536-well Greiner black plates. Compounds and dye standards (23 nL) were transferred via Kalypsys PinTool. The plates were incubated for 15 min at room temperature, and then read on ViewLux (Perkin-Elmer) High-throughput CCD imager using 480 nm and 540 nm excitation and emission filter set.
Keywords: NIH Roadmap, MLSCN, MLI, MLSMR, qHTS, NCGC, Fluorescein, Fluorescent Profiling.

Max fluorescein-equivalent concentration, inactive:
CCOC(=O)c1csc(NC(=O)c2ccc(S(=O)(=O)N3CCCC3)cc2)n1
COc1ccc(-c2ccc(-c3noc(-c4ccncc4)n3)c(OC)n2)cc1
COc1ccc(N2CCN(C(=O)CSc3nc4cc(OC)c(OC)cc4cc3C#N)CC2)cc1
CN1CCN(c2ccc(NC(=O)COc3ccc(Cl)cc3Cl)cc2)CC1
Cc1ccc(CC2CC(=O)N(c3ccc4c(c3)OCCO4)C2=O)cc1 (stereo not given)
CC(C)N(C(=O)COC(=O)c1ccccc1C(=O)N1CCN(c2ccc(F)cc2)CC1)C(C)C
CC[C@H](c1ccccc1)c1cc(C(C)(C)C)cc(C(C)(C)C)c1O
FC(F)(F)c1ccccc1-c1cc(NCc2ccccc2)ncn1
c1ccc(CSCCc2ccncc2)cc1
Fc1ccccc1CCNc1nnnn1-c1ccccc1
COc1cccc(-c2nc(Nc3ccncc3)c3ccccc3n2)c1
COc1ccccc1NC(=O)CSc1nc2sc(C)c(C)c2c(=O)n1Cc1ccco1
COC(=O)c1ccc2c(=O)n(CC3CCCO3)c(=S)[nH]c2c1 (stereo not given)
NC(=O)C1CCN(C(=O)c2ccc(C(F)(F)F)cc2)CC1
CC(=NC1CCN(Cc2ccccc2)CC1)c1c(O)[nH]c(=O)[nH]c1=O
CC1(C)C(=O)C2(CCCCC2)C(=O)OC1c1cccs1 (stereo not given)
COc1ccccc1CCn1c(=O)c(-c2cn(C)c3ccccc23)nc2cncnc21
CCN(CC)S(=O)(=O)c1cccc(C(=O)Nc2cc(C)nn2-c2nc(C)cc(C)n2)c1
CCc1ccc(CCC(=O)Nc2ccc(S(N)(=O)=O)cc2)o1
CCCCC(=O)Nc1ccc(C(=O)NCCCn2ccnc2)cc1
CCOc1ccc(N=NS(=O)(=O)O)cc1
CC(C)CC(=O)N=C1SC2CS(=O)(=O)CC2N1CCc1ccccc1 (stereo not given)
COc1cccc(Cn2c(=O)c(-c3cc(F)cc(F)c3)nc3cnc(OC)nc32)c1
Cc1cc(C)cc(NC(=O)C2CCN(c3nc(C)cc(C)n3)CC2)c1
COc1ccc2nc(NC3=NCN(CC4CCCO4)CN3)nc(C)c2c1 (stereo not given)
C/C=C1\C(=O)C[C@@H]2[C@@H]3CCC4=CC(=O)CC[C@@]4(C)[C@H]3CC[C@@]12C
CCc1cccc(C)c1NC(=O)CSc1nnc(-c2ccco2)n1N
O=S(=O)(O)c1ccc(O)c2ncccc12.O=S(=O)(O)c1ccc(O)c2ncccc12.[Zn]
CS(=O)(=O)N1CCC2(CCN(c3ccncc3)CC2)CC1
O=C(NCc1ccco1)c1sc2cccc(F)c2c1Cl
CN(C)CCSS(=O)(=O)O
CC1(C)Cc2ccccc2-c2nnc(-c3cccc(O)c3)n21
CCOc1ccc(NS(=O)(=O)c2ccc(OCC(=O)NCCCOC)cc2)cc1
CCOc1ccccc1Nc1nnc(SCC(=O)Nc2cc(C)on2)s1
O=c1c(-c2ccc(F)cc2)nc2cnc(N3CCNCC3)nc2n1Cc1cccs1
COCCn1c(=O)c(-c2cccc(F)c2)nc2cncnc21
COCCCn1c2nc3ccccc3nc2c2c(=O)n(Cc3ccc(Cl)cc3)c(C)nc21
CCCCCCn1c(CN2CCCC(C)C2)nc2c1c(=O)n(C)c(=O)n2C (stereo not given)
CCOC(=O)C1(Cc2ccc(O)cc2)NC(c2ccccc2F)C2C(=O)N(C)C(=O)C21 (stereo not given)
FC(F)(F)c1nnc2sc(-c3ccco3)nn12
CC1(C)S[C@@H]2[C@@H](NC(=O)[C@@H](N)c3ccccc3)C(=O)N2[C@H]1C(=O)O
COC(=O)N1CCC[C@@]2(CCN(C(=O)NC(C)C)C2)C1
COc1ccc(OC)c([C@H](O)CNC(=O)CN)c1
COC(=O)C1=C(C)OC(N)=C(C#N)C1c1cc(OC)ccc1OC (stereo not given)
Cc1cccc2cc(C#N)c(N3CCCC3)nc12
COc1cccc(C(=O)c2cc3ccc(O)cc3oc2=O)c1
CCN(CC)S(=O)(=O)c1ccc2nc(CSc3nnnn3-c3ccc(O)cc3)[nH]c2c1
O=c1c(-c2cccs2)nc2cnc(Oc3ccccc3)nc2n1-c1ccccc1
Clc1ccc(C=Nc2ccc3c(c2)Cc2ccccc2-3)c(Cl)c1

Max fluorescein-equivalent concentration, active:
COc1ccc2nc(N3CCCC(O)C3)c(C#N)cc2c1 (stereo not given) 16 nM
CC[N+](C)(CC)CCC[n+]1c(-c2ccccc2)c2cc(N)ccc2c2ccc(N)cc21 18 nM
CCOC(=O)c1cc2n(c1N)-c1ccccc1C2=O 780 nM
O=C(O)CS(=O)c1ccc2c3c(cccc13)C(=O)c1ccccc1-2 (stereo not given) 14 nM
COc1ccccc1N1CCN(c2nc3ccccc3n3nnnc23)CC1 12 nM
COc1ccc2oc(=O)c(C(=O)O)cc2c1 19 nM
